Results published in PubChem BioAssay (EPA / NIEHS).
The source made the active and inactive calls. The calls were made as follows: active = hit-call score of the fitted dose curve at least 0.9, where 1 is the maximum; inactive = score below 0.9.

read-out: Alkaline Phosphatase, Placental (ALPP) gene, ALPP (gene 250); experiment: LTEA_HepaRG_ALPP: Life Technologies and Expression Analysis (LTEA) Assay for Alkaline Phosphatase, Placental (ALPP) gene using HepaRG (AID 2283468); conditions: mRNA level, 48 h; actives raise or lower the signal;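 as to AC50: ALPP transcript by TaqMan qRT-PCR normalized to ACTB GAPDH and POLR2A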
Experimental: LTEA_HepaRG is a cell based, multiplexed-readout assay that uses HepaRG, a human liver cell line, with measurements taken at 48 hours after chemical dosing on a 96-well plate.LTEA_HepaRG_ALPP is one of 102 assay component(s) measured in the LTEA HepaRG cell culture assay. It is a marker of Cell proliferation, survival, death.Data from the assay component LTEA_HepaRG_ALPP was analyzed into 1 endpoint. This assay endpoint, LTEA_HepaRG_ALPP, was analyzed with bidirectional fitting relative to DMSO as the negative control and baseline of activity. Using a type of inducible reporter, measures of mRNA induction for gain or loss-of-signal activity can be used to understand regulation of transcription factor activity. To generalize the intended target to other relatable targets, this assay endpoint is annotated to the phosphatase intended target family, where the subfamily is Cell proliferation, survival, death.
A total of 1060 chemcials from the ToxCast library were tested in eight-point concentration-response experiments. Cell culture and cytotoxicity assays were conducted at Thermo Fisher Scientific's Custom Services facility (Madison, WI). A single lot of human HepaRG cells (Thermo Fisher Scientific, Frederick, MD) was used for the cell culture experiments. 96-well format collagen type I coated plates of human HepaRG cells were prepared using established methods. Briefly, cryopreserved HepaRG cells were thawed, plated at a density of approximately 100,000 cells/well in HepaRG Thaw, Plate, and General Purpose media (HPRG770, Thermo Fisher Scientific), and incubated for 48 hours. 0.5% DMSO was selected as vehicle control to balance the requisite need of DMSO in HepaRG cultures to maintain differentiation (for example, baseline metabolism, proportions of hepatocytes vs. cholangiocytes), while enabling further hepatic receptor pathway activation (for example, PXR and CAR) in response to chemical exposure. 48 hours after plating, the culture medium was replaced with HepaRG Serum-Free Incudtion Media. Cells were exposed to each test chemical in duplicate and maintained in CO2 incubators for another 48 hours. Chemical plates were thawed to room temperature and 200x concentrations of treatment groups were prepared. 8-point conentration-reponse curves were made with the highest exposure at 100 uM, followed by half-log dilutions, all in 0.5% DMSO. Each test plate contained variouse controls, induction positive controls (1mM phenobarbital), cytotoxicity positive controls ([…] aflatoxin B1), vehicle controls (0.5% DMSO), and total lysis controls (0.5% DMSO). Cell morphology images were taken using an Essen IncuCyte FLR automated microscope, with six 96-well plates imaged in about 24 minutes. Images were captured and exported and JPEG files. Spent culture media was transfered to black-well plates for the LDH assay, and remaining media was sorted at -80 C for later use. Cells were treated with RLT buffer and frozen until shipped for gene expression analysis. Total RNA was isolated from the cell suspension in 75 uL of Buffer RLT (Qiagen, Germantown, MD 20874) by Quintiles/Expression Analysis (Durham, NC) using a custom isolation procedure. Total RNA from each plate well was transferred to a preamplification plate. Fluidigm's 96.96 Dynamic ArrayTM (Fluidigm, Amsterdam, the Netherlands) technology was used for gene expression analyses by quantitative reverse transcription polymerase chain reaction (qRT-PCR, performed by Quintiles/Expression Analysis, Durham, NC)89. Standard TaqManTM Assays (Applied Biosystems/ThermoFisher Scientific, Foster City, CA) were used to assess the expression of 93 genes selected based on their selectivity and sensitivity to important hepatic receptors known to be modulated by environmental chemicals; importance in human hepatocyte functionality; and hepatotoxicity. […]

Compound	AC50	outcome
CN1CCN(Cc2cc(-c3ccc4[nH]c(=O)oc4c3)co2)[C@@H](c2ccc(F)cc2)C1	50 µM (active)	–
C1CCC(SSC2CCCCC2)CC1	–	inactive
O=c1[nH]cc(F)c(=O)[nH]1	–	inactive
CCCCCCCC=O	–	inactive
Clc1cc(Cl)c(Cl)cc1Cl	–	inactive
O=C(N[C@@H](Cc1ccccc1)[C@@H](O)C(=O)N1C[C@@H](O)[C@@H](O)C1)c1cc2cc(Cl)ccc2[nH]1	–	inactive
Cc1nc(C)nc(N2C[C@@H](C)N(c3ccnc([C@@H](C)O)n3)[C@@H](C)C2)n1	–	inactive
CCCCCCCCCCCCCCCC	–	inactive
O=C(OCCCCCOC(=O)c1ccccc1)c1ccccc1	1.46 µM (active)	–
CCCc1cc(=O)[nH]c(=S)[nH]1	–	inactive
CCOC(=O)C(C)(C)Oc1ccc(Cl)cc1	–	inactive
NC(=O)Cn1c(=O)cc(CCN2CCN(c3nccc4sccc34)CC2)c2ccc(F)cc21	50 µM (active)	–
CCCCc1ccc2c(n1)[C@@H](c1ccc(OC)cc1C[C@H](C)C(=O)O)[C@H](C(=O)O)[C@H]2c1ccc2c(c1)OCO2	–	inactive
O=c1c(O)c(-c2ccc(O)c(O)c2)oc2cc(O)cc(O)c12	–	inactive
CCOC(=O)CCC(=O)OCC	–	inactive
COC(=O)c1ccc(O)cc1	–	inactive
CC1(C)NC(=O)NC1=O	–	inactive
NS(=O)(=O)c1cc2c(cc1Cl)NCNS2(=O)=O	–	inactive
O=C(O)Cc1ccccc1Nc1c(Cl)cccc1Cl	–	inactive
CCOc1ccc2c(c1)C(C)=CC(C)(C)N2	–	inactive

Compound	AC50	outcome
CN[C@H]1CC[C@@H](c2ccc(Cl)c(Cl)c2)c2ccc(S(N)(=O)=O)cc21	5.79 µM (active)	–
CCCCC(CC)COC(=O)CC(C(=O)OCC(CC)CCCC)S(=O)(=O)O (stereo not given)	–	inactive
Oc1ccc2c(c1)OC[C@@H](N1CCC(O)(c3ccc(F)cc3)CC1)[C@H]2O	–	inactive
FC(F)(F)C(F)(F)C(F)(F)C(F)(F)C(F)(F)C(F)(F)CCI	–	inactive
Cc1cccc([N+](=O)[O-])c1C	–	inactive
c1cc(-c2ccncc2)ccn1	–	inactive
CCc1c(C(=O)NN2CCCCC2)nn(-c2ccc(Cl)cc2Cl)c1-c1ccc(Br)cc1	12.3 µM (active)	–
CC(=O)C(C)=CC1C(C)=CCCC1(C)C (stereo not given)	–	inactive
CC(=O)Oc1ccccc1C(=O)O	–	inactive
Cc1nc(-c2ccc3c(c2)CCN(CCC2CCC(NC(=O)/C=C/c4ccc(F)cc4)CC2)CC3)no1 (stereo not given)	–	inactive
CCCCCCOCCO	–	inactive
Cc1cccc(C)c1O	–	inactive
COc1cc(C=O)ccc1O	–	inactive
Oc1ccc2ccccc2c1N=Nc1ccccc1	–	inactive
Cc1ccc(C)c(O)c1C	–	inactive
O=[N+]([O-])C(CO)(CO)CO	–	inactive
CCCCCCCCCCCC(=O)OC	–	inactive
CC1(C)CC(N=C=O)CC(C)(CN=C=O)C1 (stereo not given)	–	inactive
COCCOC[C@H](CC1(C(=O)NC2CCC(C(=O)O)CC2)CCCC1)C(=O)Oc1ccc2c(c1)CCC2 (stereo not given in full)	–	inactive
Cc1cc(=O)[nH]c(=S)[nH]1	–	inactive
